ELG1 genotox: induces genotoxicity in HEK293T cells with luciferase-tagged ELG1; HEK293T ELG1-luciferase reporter, luminescence, 16 h; Potency, µM (series often up to 46 µM), most hits filed as activators; 330,000 tested, 1.3% active; AID 504466; note: nearly all actives have a fitted effect of over 60% in size
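Cells (2,000/well) expressing the ELG1-luciferase fusion are dosed by pin tool and kept 16 hr at 37 °C, 5% CO2. Signal comes from ONE-Glo luciferase reagent after 30 min at room temperature.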
FLuc counter: counter-screen for miR-21 project: firefly luciferase inhibitors or activators; P08659; purified FLuc, Km substrates, luminescence inhibition; Potency, µM (titrated, usually from 57.5 µM), most hits filed as inhibitors; 360,000 tested, 6.9% active; AID 588342; note: nearly all actives have a fitted effect of over 55% in size
Target sequence (P08659 whole entry, looked up): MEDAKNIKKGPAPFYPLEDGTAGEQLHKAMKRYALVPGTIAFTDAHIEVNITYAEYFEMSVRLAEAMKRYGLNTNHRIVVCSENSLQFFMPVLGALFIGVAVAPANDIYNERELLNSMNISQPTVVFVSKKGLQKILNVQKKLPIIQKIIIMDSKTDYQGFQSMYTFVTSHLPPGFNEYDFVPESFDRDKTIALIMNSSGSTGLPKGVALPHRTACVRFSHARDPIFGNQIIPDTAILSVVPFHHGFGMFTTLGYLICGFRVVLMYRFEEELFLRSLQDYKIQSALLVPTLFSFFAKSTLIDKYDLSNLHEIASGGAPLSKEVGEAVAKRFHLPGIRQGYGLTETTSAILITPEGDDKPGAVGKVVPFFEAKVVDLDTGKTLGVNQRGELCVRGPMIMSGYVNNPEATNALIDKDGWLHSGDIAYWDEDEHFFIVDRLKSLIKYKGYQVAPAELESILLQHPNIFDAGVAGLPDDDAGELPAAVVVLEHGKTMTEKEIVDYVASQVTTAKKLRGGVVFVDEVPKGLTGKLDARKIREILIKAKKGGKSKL
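Purified P. pyralis luciferase (10nM final) with 10uM D-luciferin and 10uM ATP (Km levels) in 50mM Tris acetate pH 7.5, 10mM Mg acetate, 0.01% Tween-20, 0.05% BSA; qHTS 6-point titration, ~60 µM downward; luminescence read.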
Rab9 prom act: activators of Rab9 promoter. Huh7 Rab9 promoter-luciferase reporter, luminescence, 24 h. Potency, µM (top dose mostly 9.22 µM), actives largely listed as activators. 320,000 tested, 2.8% active; note: nearly all actives have a fitted effect of over 60% in size
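Cells were plated at 1500 per well in reduced-serum medium with 10% FBS and left 2 h. Compound in DMSO was then added for 24 h at 37 °C. Reporter signal was read by luminescence after 10 min with luciferase detection reagent.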
ELG1 DNA repair: blocks ELG1-dependent DNA repair in HEK293T cells. HEK293T ELG1-luciferase reporter, luminescence, 16 h; DNA damage induced by 5-fluorouridine. Potency, µM (top dose mostly 46.1 µM), actives largely listed as inhibitors. 330,000 tested, 2.3% active; note: nearly all actives have a fitted effect of over 55% in size
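Step one: seed 2,000 cells per well. Step two: pin-transfer compound or DMSO alongside 5-fluorouridine. Step three: incubate 16 hr, 37 °C, 5% CO2. Step four: add ONE-Glo, wait 30 min, read luminescence.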
SMN2 splice enh: increases expression of the SMN2 splice variant; HEK293 SMN2-luciferase splicing reporter, luminescence, 30-36 h; Potency, µM (doses to about 46.1 µM), hits mostly activators; 210,000 tested, 2.8% active; AID 1458; note: nearly all actives have a fitted effect of over 55% in size
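qHTS luciferase splicing reporter: luminescence rises when SMN2 exon 7 is included in transfected HEK293 cells. Compound exposure lasted 30-36 h at 37C, with 4.5 mM final sodium butyrate as control, followed by a ONE-Glo read.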
NPC1 prom act: activators of NPC1 promoter; Huh7 NPC1 promoter luciferase reporter, 24 h; Potency, µM (highest dose often 9.22 µM), most hits filed as activators; 320,000 tested, 2.4% active; AID 485313; note: nearly all actives have a fitted effect of over 60% in size
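Luminescence read-out of NPC1 promoter-driven luciferase in stably transfected Huh7 cells; compounds delivered in DMSO and left 24 h at 37C, 5% CO2, qHTS titration format.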
Of the large screens only hits and unclear results are named; the others gave an inactive call. Hits are enriched below; roughly 9.4% of the tested compounds scored in any of these assays. Calls come from the whole dose curve; as a rule, active = well fitted curve in the direction sought with a large enough effect; inconclusive = small, poorly fitted or top-dose-only effect, or another doubt; inactive = no such curve, though single readings can be large; an effect the other way counts as inactive or inconclusive.

COC(=O)c1cc(=O)c(O)c2c(O)c(O)ccc2c1	none (no result: ELG1 genotox, FLuc counter, Rab9 prom act, ELG1 DNA repair, NPC1 prom act)
O=C(OCc1ccc(F)cc1)c1cccnc1Cl	none (no result: SMN2 splice enh)
Cc1cccc(Nc2nnc(SCc3cn4ccsc4n3)s2)c1	FLuc counter 16.9µM
CCC(=NCc1ccco1)c1c(C(F)(F)F)[nH]n(-c2nc3ccccc3s2)c1=O	ELG1 genotox 9.2µM, FLuc counter 7.6µM, Rab9 prom act inconclusive, ELG1 DNA repair inconclusive, NPC1 prom act inconclusive
COc1ccc(-c2nc(C#N)c(NCCc3ccccc3)o2)cc1OC	ELG1 genotox 8.2µM, FLuc counter 6.7µM, Rab9 prom act inconclusive, ELG1 DNA repair inconclusive, SMN2 splice enh 16µM, NPC1 prom act inconclusive
CC(C)OC(=O)c1ccc(NC(=O)C2C3CC4OC(=O)C2C4C3)cc1 (stereo not drawn)	FLuc counter 21µM, Rab9 prom act 2.8µM, ELG1 DNA repair inconclusive, SMN2 splice enh 11µM, NPC1 prom act inconclusive
CCNc1ncc2nc(-c3ccccc3)c(=O)n(C3CC3)c2n1	none (no result: ELG1 genotox, FLuc counter, Rab9 prom act, ELG1 DNA repair, NPC1 prom act)
NC(=O)c1c(NC(=O)c2cc3ccccc3o2)sc2c1CCC2	ELG1 genotox 0.92µM, FLuc counter 0.43µM, Rab9 prom act 0.22µM, ELG1 DNA repair inconclusive, SMN2 splice enh 2.2µM, NPC1 prom act 0.32µM
COc1cc2c(-c3ccccc3Cl)nc3c(c(C)nn3-c3ccccc3)c2cc1OC	none (no result: ELG1 genotox, Rab9 prom act, ELG1 DNA repair, NPC1 prom act)
COc1ccc(-n2nc(C(=O)NCC(=O)N(C)Cc3ccccc3)c3ccccc3c2=O)cc1	FLuc counter 17µM, ELG1 DNA repair inconclusive (no result: SMN2 splice enh)
CCOc1ccccc1Nc1ncnc2c1cnn2-c1ccccc1	none
CC(=O)Nc1cccc(NC(=O)Nc2cccc(F)c2)c1	FLuc counter 9.5µM (no result: SMN2 splice enh)
O=C(Nc1cccc(Cl)c1)Nc1cccc(Cl)c1	FLuc counter inconclusive
CC(C)(C)c1ccc(-c2nc(C#N)c(NCCCn3ccnc3)o2)cc1	FLuc counter 21µM (no result: SMN2 splice enh)
O=S(=O)(Cc1cc(Sc2ccc(Cl)cc2)nc(-c2ccccc2)n1)c1ccccc1	none
Cc1ccc(NC(=O)c2cccc(S(=O)(=O)N3CCN(c4ccccc4)CC3)c2)nc1	ELG1 genotox 15µM, ELG1 DNA repair inconclusive (no result: SMN2 splice enh)
Cc1cc(C(=O)Nc2ccc3c(c2)OCCO3)c2ccccc2n1	none
O=C(O)c1ccc(/C=N/NC(=O)c2cc(-c3cccs3)nc3ccccc23)cc1	FLuc counter 6µM
COc1ccc(C(=O)Cc2cc3ccccc3oc2=O)cc1	ELG1 genotox inconclusive, FLuc counter 12µM, Rab9 prom act inconclusive, ELG1 DNA repair inconclusive, NPC1 prom act 3.5µM (no result: SMN2 splice enh)
COCC(C)NC(=O)c1noc2c1CCc1cc(OC)ccc1-2 (stereo not drawn)	ELG1 genotox inconclusive, FLuc counter 13.5µM, Rab9 prom act 2.51µM, ELG1 DNA repair inconclusive, SMN2 splice enh 10µM, NPC1 prom act 3.16µM
COC(=O)c1scc(-c2ccc(C)cc2)c1S(=O)(=O)N1CCN(c2ccccc2F)CC1	none (no result: ELG1 genotox, Rab9 prom act, ELG1 DNA repair, SMN2 splice enh, NPC1 prom act)
C(=N\Nc1nc2ccccc2s1)/c1ccc2c(c1)OCO2	ELG1 genotox inconclusive, FLuc counter 0.757µM, Rab9 prom act 1.26µM, ELG1 DNA repair inconclusive, SMN2 splice enh 1µM, NPC1 prom act 3.98µM
CNS(=O)(=O)c1ccc(NC(=O)Nc2cccc(F)c2)cc1	FLuc counter 19µM, Rab9 prom act inconclusive, ELG1 DNA repair inconclusive (no result: SMN2 splice enh)
CCn1c(C)nc2cc(C(=O)OC)ccc21	ELG1 DNA repair inconclusive (no result: SMN2 splice enh)
C#C[C@]1(O)CC[C@H]2C3CCC4=Cc5oncc5CC4(C)C3CCC21C (stereo partly drawn)	none (no result: ELG1 genotox, FLuc counter, Rab9 prom act, ELG1 DNA repair, NPC1 prom act)
O=C(NCc1ccc(Cl)cc1)C1CCCN(c2ncnc3c2nc2n3CCCCC2)C1 (stereo not drawn)	ELG1 DNA repair 14.6µM (no result: SMN2 splice enh)
O=C(COc1ccc(S(=O)(=O)NC2CCCCC2)cc1)Nc1ccc(C(F)(F)F)cc1	none (no result: ELG1 genotox, Rab9 prom act, ELG1 DNA repair, NPC1 prom act)
c1ccc(Nc2scc(-c3ccccc3)[n+]2Cc2ccco2)cc1	ELG1 genotox inconclusive, FLuc counter 17µM, Rab9 prom act inconclusive, ELG1 DNA repair inconclusive
Cc1cccc(NC(=O)c2c(NC(=O)c3ccccc3)sc3c2CCCC3)c1	FLuc counter inconclusive (no result: ELG1 genotox, Rab9 prom act, ELG1 DNA repair, NPC1 prom act)
CCOC(=O)Cc1csc(NC(=O)/C=C/c2ccco2)n1	FLuc counter 11µM (no result: SMN2 splice enh)
O=C(OCc1ccc(COC(=O)c2cccnc2Cl)cc1)c1cccnc1Cl	FLuc counter inconclusive
COc1ccc(NC(=O)C2CCCN(S(=O)(=O)c3ccc4c(c3)CCCC(=O)N4)C2)cc1OC (stereo not drawn)	none (no result: ELG1 genotox, Rab9 prom act, ELG1 DNA repair, SMN2 splice enh, NPC1 prom act)
